High-throughput results from PubChem.
In the library only some 2.3% were active in any assay of this set; here they are far more common.
Bcl-xL primary: inhibitors of human Bcl-xL, primary screen, biochemical, fluorescence polarization, HTS | GST-Bcl-xL / FITC-Bim BH3 peptide fluorescence polarization | inhibition, % at 10.9 µM | hit rate 0.7% among 320,000 | AID 2129, 2009;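 active means inhibition above the mean of all tested compounds plus 3 SD, cutoff set per campaign, cut at about 30% in these data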;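 further: 0% = DMSO wells and 100% = unlabeled Bim-BH3 peptide competitor; inhibitors lower millipolarization by displacing the labeled peptide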
Target sequence (Q07817 whole entry, looked up): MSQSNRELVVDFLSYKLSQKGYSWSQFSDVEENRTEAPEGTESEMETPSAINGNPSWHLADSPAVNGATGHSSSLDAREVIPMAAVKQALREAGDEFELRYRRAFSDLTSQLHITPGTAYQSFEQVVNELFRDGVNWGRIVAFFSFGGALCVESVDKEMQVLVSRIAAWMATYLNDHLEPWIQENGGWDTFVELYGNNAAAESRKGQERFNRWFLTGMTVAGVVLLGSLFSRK
GLD-1 TGE inh: GLD-1/TGE RNA complex disruptors, primary screen, biochemical, fluorescence polarization | Female germline-specific tumor suppressor gld-1 (Caenorhabditis elegans), Q17339 | purified GLD-1 + fluorescein TGE RNA | AID 2280, 2010 | inhibition, % at 5.96 µM | hit rate 0.44% among 320,000;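 active means percent inhibition above a per-plate cutoff, the plate mean of test compounds plus 3 SD, cut at about 30% in these data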;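 further: 0% = DMSO wells with GLD-1 and probe and 100% = wells lacking GLD-1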
Target sequence (Q17339 whole entry, looked up): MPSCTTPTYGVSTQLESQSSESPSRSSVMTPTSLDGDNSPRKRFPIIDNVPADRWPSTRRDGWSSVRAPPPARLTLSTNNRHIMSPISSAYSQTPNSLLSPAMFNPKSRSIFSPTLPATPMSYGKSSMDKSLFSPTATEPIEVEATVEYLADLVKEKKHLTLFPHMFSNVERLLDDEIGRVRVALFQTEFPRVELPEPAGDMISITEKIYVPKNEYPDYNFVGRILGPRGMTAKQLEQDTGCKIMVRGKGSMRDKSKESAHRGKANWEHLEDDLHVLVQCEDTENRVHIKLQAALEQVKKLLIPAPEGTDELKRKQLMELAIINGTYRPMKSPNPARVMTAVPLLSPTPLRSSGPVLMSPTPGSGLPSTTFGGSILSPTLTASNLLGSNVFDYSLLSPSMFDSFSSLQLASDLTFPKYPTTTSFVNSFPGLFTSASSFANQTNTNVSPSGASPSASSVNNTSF
MCL1-BIM inh: inhibitors of MCL1 binding to BIM-BH3, primary screen, biochemical, fluorescence polarization. Induced myeloid leukemia cell differentiation protein Mcl-1 (Homo sapiens), Q07820. GST-MCL1 / FITC-Bim-BH3 fluorescence polarization. inhibition, % at 10.9 µM. hit rate 0.68% among 320,000. AID 2057, 2009;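 active means inhibition above the mean inhibition of all tested compounds plus 3 SD, set per campaign, cut at about 40% in these data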;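 further: 0% = DMSO wells and 100% = unlabeled Bim-BH3 peptide control; higher means more loss of mP so more displacement of Bim peptide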
Mcl1 Bid PPI: Mcl-1/Bid binding inhibitors, primary screen, biochemical, TR-FRET, 1536-well; TR-FRET Mcl-1/Bid-Dy647 peptide binding; inhibition, % at 21.7 µM; hit rate 0.97% among 220,000;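 active means compounds that cut the binding signal by more than half at the single screening dose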;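 further: His-tagged Mcl-1 with europium anti-His antibody binding Bid BH3 peptide; 0% = Mcl-1 plus peptide wells and 100% = peptide-only wells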
Mcl-1 Bim block: inhibitors of Bim peptide binding to Mcl-1, primary screen, biochemical, bead-based flow cytometry, multiplex | Induced myeloid leukemia cell differentiation protein Mcl-1 (Homo sapiens), Q07820 | Bim peptide-Mcl-1 binding | inhibition, % at 10 µM | hit rate 0.1% among 190,000; in the data active means inhibition above about 40%;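 further: 0% = no compound tracer wells and 100% = peptide blocker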
Mcl1 Noxa PPI: Mcl-1/Noxa binding inhibitors, primary screen, biochemical, TR-FRET, 1536-well. Induced myeloid leukemia cell differentiation protein Mcl-1 (Homo sapiens), Q07820. TR-FRET Mcl-1/Noxa peptide binding, 2 h. inhibition, % at 21.7 µM. hit rate 1.5% among 220,000. AID 1022, 2008;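 active means compounds that cut the protein-peptide binding signal by more than 50% relative to plate controls in a single-dose test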;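 further: His-tagged Mcl-1 with rhodamine Noxa BH3 peptide and terbium anti-His antibody; 0% = Mcl-1 plus Noxa peptide wells and 100% = peptide-only wells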
Starred values were filed as active, the others as inactive; · = no result shown.

SMILES	Bcl-xL primary	GLD-1 TGE inh	MCL1-BIM inh	Mcl1 Bid PPI	Mcl-1 Bim block	Mcl1 Noxa PPI
O=C(c1ccccc1)N1CCC(c2nc(-c3ccc(S(=O)(=O)N4CCOCC4)cc3)no2)CC1	1.9	7.7	3.0	-23.5	-1.0	28.5
Cc1ccc2c(c1)N(CC(=O)N1CCN(c3ccccc3)CC1)C(=O)C(C)O2 (centres undefined)	3.6	4.0	7.3	·	·	·
COc1ccc(/C=N/n2c(-c3n[nH]c4c3CCC4)n[nH]c2=S)cc1OC	-31.8	3.3	-21.0	-79.0	-6.0	65.1*
NC1=NC(=O)C2(COC(c3ccncc3)OC2)S1 (centres undefined)	-0.1	0.2	-4.7	-9.1	-1.0	3.5
CC(=O)c1cc(-c2ccccc2)n(CC(=O)N2CCC(C)CC2)c1C	10.2	-3.1	10.8	-31.9	-1.0	-1.7
O=C(NCCc1ccc(Cl)cc1)c1ccc2[nH]c(=O)c(=O)[nH]c2c1	3.5	-3.9	4.5	·	·	·
c1ccc(-c2nnc(OCCN3CCOCC3)c3ccccc23)cc1	5.2	0.5	2.9	-12.7	79.0*	2.2
C=CCN1C(=O)/C(=C2/C(=O)N(CC(=O)O)c3ccccc32)S/C1=N/c1nccs1	·	·	·	-37.7	1.0	89.0*
O=C(OCc1cc(=O)n2ccsc2n1)c1ccccc1NCCO	·	5.1	·	·	·	·
CCOc1ccc(OCC(=O)NCCc2nc3ccccc3[nH]2)cc1	-1.6	-1.9	-2.6	0.4	1.0	24.0
COc1ccc(N2C(=O)[C@@H]3[C@H](C2=O)[C@H](C(=O)c2ccc(OC(C)=O)cc2)N2N=CC=C[C@@H]32)cc1	6.7	2.4	1.6	-46.5	4.0	8.1
O=C(O)CCc1cc(I)c(Oc2ccc(O)c(I)c2)c(I)c1	·	·	·	27.4	·	68.7*
COc1ccc(C(=S)N2CCCCCC2)cc1	8.6	5.3	18.5	-6.3	41.0*	14.8
Clc1ccc(SCc2cn3ccccc3n2)cc1	2.5	1.2	2.0	-24.5	-2.0	-0.8
Cc1cc(C(=O)N/N=C/c2ccc(O)c(O)c2O)c(C)n1-c1ccccc1	·	·	·	-114.3	2.0	72.5*
COc1cc(C(=O)NS(=O)(=O)c2ccccc2C)ccc1Cc1cn(C)c2ccc(NC(=O)OC3CCCC3)cc12	37.3*	4.0	-1.5	4.4	0.0	20.9
O=[N+]([O-])c1ccc2c(c1)ncn2-c1ccccc1	3.3	2.6	14.0	82.4*	-1.0	-16.1
O=c1cc(CN2CCN(c3ccc(O)cc3)CC2)nc2scc(-c3ccccc3)n12	5.3	-4.2	19.3	-35.5	0.0	66.7*
COC(=O)c1cc(CNC(=O)C2CC(=O)N(c3ccc4c(c3)OCCO4)C2)ccc1OC (centres undefined)	·	3.2	·	·	·	·
Cc1ccc(C)c(NC(=O)Nc2ccc3c(c2)OCO3)c1	2.2	2.7	1.0	·	·	·
CSc1ncccc1C(=O)N1CCN(S(=O)(=O)c2ccc3c(c2)OCCO3)CC1	·	8.2	·	·	·	·
O=C(O)c1ccc(-n2cc(-c3cc4ccccc4oc3=O)[nH]c2=S)cc1	·	·	·	-28.9	0.0	50.5*
COc1ccc(-c2csc(NC(=O)CSCc3c(C)noc3C)n2)c(OC)c1	9.2	7.9	6.2	·	·	·
Cc1ccc(S(=O)(=O)C(CCC(=O)N2CCOCC2)S(=O)(=O)c2ccc(C)cc2)cc1	6.8	3.2	11.8	-15.3	1.0	99.8*
NNC(=O)COc1ccc(F)cc1	-6.3	7.1	3.6	-11.6	-2.0	30.5
SMILES	Bcl-xL primary	GLD-1 TGE inh	MCL1-BIM inh	Mcl1 Bid PPI	Mcl-1 Bim block	Mcl1 Noxa PPI
CC1(C)C=C2C(=NN(c3ccccc3)C(N)=C2C#N)CO1	29.1	17.1	33.4	·	·	·
CCOc1ccc(NC(=O)c2cc3c(C)nc4ccccc4c3o2)cc1	0.9	1.0	5.3	52.5*	1.0	42.5
COc1ccc(NC(=O)Cn2ncc(Cl)c(Cl)c2=O)cc1S(=O)(=O)N1CCOCC1	8.3	1.7	26.6	-16.2	0.0	78.0*
O=C(Cn1nnc(-c2cccc(C(F)(F)F)c2)n1)NNS(=O)(=O)c1cccc(C(F)(F)F)c1	2.0	-0.8	1.0	-10.1	·	2.9
Oc1[nH]c2ccccc2c1N=Nc1nc2ccccc2s1	16.0	1.4	27.7	59.1*	-2.0	84.4*
Cc1ccnc(N/C=C(\C#N)c2nc(-c3cccc(Br)c3)cs2)c1	11.6	-58.4	-19.2	73.2*	0.0	60.6*
O=C1Nc2ccccc2/C1=N/N=C/c1ccc(-c2ccc([N+](=O)[O-])cc2)o1	·	·	·	88.6*	10.0	79.8*
NC(=O)c1c(NC(=O)C2c3ccccc3Oc3ccccc32)sc2c1CCCCC2	1.2	-14.4	-21.5	-51.7	-1.0	68.0*
Cc1nnc(SCc2cc(=O)oc3ccc4ccccc4c23)n1Cc1ccccc1	15.1	8.5	8.7	71.4*	-2.0	17.1
COc1cccc(/C=N/Nc2nn3cnnc3c3ccccc23)c1	-1.4	-0.2	4.0	-2.4	17.0	·
COC(=O)c1sc(N2C(=O)c3oc4ccccc4c(=O)c3C2c2cccc(O)c2)nc1C (centres undefined)	5.3	-3.5	4.8	58.1*	·	18.0
CNC(=S)N/N=C1\C(=O)c2cccc3cccc1c23	12.0	-3.5	13.4	-47.1	-2.0	-24.9
CC(C)OCCCNC(=O)c1ccc(Br)cc1	2.4	-1.2	4.2	2.8	-1.0	-7.0
CSc1ccccc1NC(=O)c1noc2c1CCC2	8.1	3.9	33.5	-34.0	-2.0	66.2*
Cc1ccccc1CN1CCN(S(=O)(=O)c2ccc(F)cc2)CC1	0.9	-0.2	10.7	59.6*	1.0	5.0
Cn1nccc1C(=O)N1CCN(S(=O)(=O)c2ccc(Br)s2)CC1	0.1	6.5	9.5	·	·	·
O=C(Nc1cccc(Oc2ccc(C(=O)O)c(C(=O)O)c2)c1)c1ccc(-c2ccccc2)cc1	8.2	3.6	11.5	-49.2	·	80.0*
S=c1[nH]nc(-c2cccc(Cl)c2)n1CCN1CCCCC1	-14.8	-0.3	-6.5	95.5*	-2.0	-3.5
O=C(C1CCN(CC2CC=CCC2)CC1)N(CCc1ccccc1)Cc1ccccc1 (centres undefined)	-2.6	4.4	5.6	74.0*	-1.0	25.0
O=C(CN(C(=O)CCC(=O)Nc1ccccn1)C1CCCC1)NCc1ccc(F)cc1	3.8	5.7	12.4	·	·	·
Cc1cc(NC(=O)CSc2nc3c(c(=O)n2C)SCC3)no1	4.4	-3.2	37.0	·	·	·
COCCCn1c(=S)[nH]c2sc3c(c2c1=O)CCCS3	9.6	0.2	10.2	-89.0	-4.0	65.1*
CCCCCN1CC(=O)N2Cc3[nH]c4ccccc4c3C[C@H]2C1=O	-2.6	5.5	-8.5	·	·	·
